# Measurements taken from PubChem BioAssay AID588458 (Sanford-Burnham Center for Chemical Genomics, 2011).
# About 3,000 (0.83%) of roughly 360,000 compounds were called active. This is one part of a sample in which actives are shown more often than they occur. A number with no mark means an inactive call. No stated cut-off is given here; in the data, active means inhibition above about 50%; inactive means the rest.
# Molecular target: DNA (cytosine-5)-methyltransferase 1 (Homo sapiens) (UniProt P26358)
# Sequence (P26358 504-1616 limits assumed): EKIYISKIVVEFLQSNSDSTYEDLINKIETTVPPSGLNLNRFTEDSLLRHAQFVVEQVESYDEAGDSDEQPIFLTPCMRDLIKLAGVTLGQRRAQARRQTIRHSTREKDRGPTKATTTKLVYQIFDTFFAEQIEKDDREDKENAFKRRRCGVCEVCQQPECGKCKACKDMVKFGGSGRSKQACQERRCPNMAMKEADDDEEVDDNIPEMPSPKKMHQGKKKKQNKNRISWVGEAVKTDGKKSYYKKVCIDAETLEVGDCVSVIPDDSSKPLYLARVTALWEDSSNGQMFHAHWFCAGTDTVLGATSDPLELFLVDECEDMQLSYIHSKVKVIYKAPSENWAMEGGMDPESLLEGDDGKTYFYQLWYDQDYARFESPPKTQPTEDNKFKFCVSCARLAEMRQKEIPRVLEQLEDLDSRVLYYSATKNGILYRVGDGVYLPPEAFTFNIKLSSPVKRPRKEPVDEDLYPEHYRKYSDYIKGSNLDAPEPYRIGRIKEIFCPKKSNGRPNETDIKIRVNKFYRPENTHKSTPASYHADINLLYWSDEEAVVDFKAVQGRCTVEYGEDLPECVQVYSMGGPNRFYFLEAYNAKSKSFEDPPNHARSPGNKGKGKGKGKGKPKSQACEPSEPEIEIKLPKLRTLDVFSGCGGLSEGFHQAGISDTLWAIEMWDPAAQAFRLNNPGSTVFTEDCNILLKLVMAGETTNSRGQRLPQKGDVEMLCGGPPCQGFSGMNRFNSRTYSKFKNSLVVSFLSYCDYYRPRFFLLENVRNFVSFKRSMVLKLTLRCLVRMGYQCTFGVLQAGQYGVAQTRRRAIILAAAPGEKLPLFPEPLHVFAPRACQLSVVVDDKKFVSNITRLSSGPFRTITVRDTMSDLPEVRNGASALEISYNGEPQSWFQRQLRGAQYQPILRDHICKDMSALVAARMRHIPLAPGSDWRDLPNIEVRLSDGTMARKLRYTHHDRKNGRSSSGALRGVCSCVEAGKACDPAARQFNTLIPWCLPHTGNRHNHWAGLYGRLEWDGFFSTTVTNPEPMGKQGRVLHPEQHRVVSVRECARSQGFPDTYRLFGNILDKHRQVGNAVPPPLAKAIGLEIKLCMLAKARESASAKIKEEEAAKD
# Test: human DNMT1 methyltransferase inhibitors, primary screen, biochemical, molecular beacon, fluorescence, HinP1I cleavage, uHTS (AID 588458)
# Conditions: at 10 µM, active compounds read high
row,Structure (SMILES),inhibition (reported as % activation of signal)
1,COc1ccc(NC(=O)Cn2c(-c3ccc(OC)cc3)cn(-c3ccc(C)cc3)c2=O)cc1,-10.9%
2,Cc1ccc(OCc2nnc(SC3CCc4ccccc4C3=O)n2C)cc1 (centres undefined),-0.48%
3,C#Cc1ccc(NC(=O)C2(C)CCN2C(=O)Cc2ccc(-c3ccccc3)cc2)cc1 (centres undefined),-17.3%
4,COc1cccc(C=CC(=O)C=CC=Cc2ccccc2)c1,13.2%
5,CCc1cc(CNC(=O)CC2C(=O)NCCN2Cc2ccccc2C(F)(F)F)on1 (centres undefined),-2.03%
6,N#CCC(=O)Nc1ccc(C(=O)OCC(=O)Nc2sc3c(c2C#N)CCCC3)cc1,-11.8%
7,O=C(COC(=O)c1ccc(S(=O)(=O)N2CCc3ccccc3C2)cc1)NC(=O)NCc1ccco1,4.21%
8,Nc1cccc(-c2cncc(N3CCN(Cc4ccccn4)CC3)n2)c1,-1.68%
9,C=CCn1c(=NC(=O)c2ccc(S(=O)(=O)N3CCCC3)cc2)sc2cc(NC(C)=O)ccc21,57.7% (active)
10,S=C(NCCCc1ccccc1)Nc1ccc(Br)cc1,6.06%
11,COC(=O)c1ccc(C(NC(=O)OCc2ccccc2)/C(F)=C/[C@@H](C)C(=O)O)cc1 (some centres undefined),2.04%
12,CC(NC(=O)COc1ccc(-c2ccccc2)cc1)C1CCCO1 (centres undefined),-1.92%
13,COc1ccc(Cc2cc(-c3ccc(F)cc3)n[nH]c2=O)cc1,-1.27%
14,COCCNC(=O)CSc1nc(N)c(NC(=O)c2ccco2)c(=O)[nH]1,4.39%
15,Cc1ccc(-c2nnc(-c3ccc(NC(=O)c4cccs4)cc3)o2)cc1,62.6% (active)
16,O=C1C(Cl)=C(Oc2ccccc2)C(=O)c2ccccc21,78.2% (active)
17,Cc1nc2sc(C(c3ccco3)N3CCC4(CC3)OCCO4)c(O)n2n1 (centres undefined),-3.42%
18,Cc1ccc(S(=O)(=O)CCC(=O)OCC(=O)NCCc2ccc(S(N)(=O)=O)cc2)cc1,-1.16%
19,O=C(COC(=O)CCc1c[nH]c2ccccc12)Nc1cccc(Cl)c1,-4.28%
20,Cc1ccc2oc(=O)c3cnn(CC(=O)N4CCN(c5ccccn5)CC4)c3c2c1,2.52%

row,Structure (SMILES),inhibition (reported as % activation of signal)
1,C[C@H]1CN([C@@H](C)CO)C(=O)CCCn2cc(nn2)CO[C@@H]1CN(C)S(=O)(=O)c1ccccc1C#N,8.79%
2,CN(C(=O)COC(=O)Cc1ccccc1[N+](=O)[O-])C1CCS(=O)(=O)C1 (centres undefined),2.42%
3,O=C(CCNC(=O)c1ccccc1)NN=Cc1ccc(Br)o1,50.6% (active)
4,CC1(C(=O)NS(=O)(=O)c2ccccc2)CCN1C(=O)c1ccccc1 (centres undefined),-2.49%
5,CC1C(=O)N(Cc2cn(CC3CCCCC3)nn2)CCS(=O)(=O)N1Cc1ccc(-c2cccc(N(C)C)c2)cc1 (centres undefined),-9.42%
6,O=C(NCCc1cccc(F)c1)C1CC(O)CN1C(=O)Nc1ccccc1 (centres undefined),7.51%
7,COc1cc2c(cc1O)C(SC)=NC(C)(C)C2,0.55%
8,Cn1c(Nc2ccc(F)cc2)nc2cc(-c3ccsc3)sc2c1=O,1.88%
9,CCOC(=O)c1c(NC(=S)NC(=O)/C=C/c2cccs2)sc(C)c1C,58.9% (active)
10,CCOc1ccc(NC(=O)CSc2ncnc3c2sc2ccccc23)cc1,11.2%
11,CCCCCCc1cc2cc(-c3nnc(-c4ccccc4)o3)c(=O)oc2cc1O,88.6% (active)
12,CCc1nc(SCC(=O)Nc2ccccc2OC)n[nH]1,0.12%
13,CC1CCCCN1C(=O)CCS(=O)(=O)Cc1ccccc1 (centres undefined),-2.02%
14,CC(=O)Nc1ccc(NC(=O)C2CCCN2S(=O)(=O)c2cccc(C(F)(F)F)c2)cc1 (centres undefined),-0.75%
15,CC(=O)N/C(=C/c1ccc(OC(F)F)cc1)C(=O)O,-1.65%
16,CCN(C(=O)CSc1nc2ccccc2n1CC)C1CCS(=O)(=O)C1 (centres undefined),0.17%
17,CCN(Cc1ccncc1)C(=O)CCc1ccccc1,-1.63%
18,COc1ccc(-n2c(SCC(=O)Nc3sc4c(c3C#N)CCCC4)nnc2-c2ccc(O)cc2)cc1,67.7% (active)
19,O=C(CN1CCCSc2ccccc21)N1CCN(S(=O)(=O)c2ccccc2)CC1,-0.81%
20,CCCOc1ccc(Cc2c(Cl)nc(SC)nc2NC)cc1,5.36%

row,Structure (SMILES),inhibition (reported as % activation of signal)
1,Cc1ccc(C(=O)NNC(=O)c2cc3cc4ccccc4nc3s2)cc1,54.4% (active)
2,Nc1ccc2nc3c(=O)[nH]c(=S)[nH]c3nc2c1,129% (active)
3,COc1ccc(NC(=O)CN(C)C(=O)c2cc(C3CC3)nn2-c2ccccc2)cc1,61.4% (active)
4,Clc1cc(NC2CCCCC2)ncn1,1.17%
5,O=S(=O)(Nc1nccs1)c1ccc2c(c1)OCCO2,0.9%
6,CCOC(=O)C1=CCC(c2ccc(F)cc2)N(S(=O)(=O)c2ccc(C)cc2)C1 (centres undefined),6.68%
7,Cn1cnc(C(F)(F)F)c1-c1ccc([N+](=O)[O-])cc1,3.01%
8,O=C(CCC(=O)N/N=C/c1ccc(Br)o1)N/N=C/c1ccc(Br)o1,17%
9,COc1cc(C(=O)Nc2cc(C(F)(F)F)ccc2-n2cncn2)cc(OC)c1OC,-2.48%
10,NC(=O)C1CCCN(CC(=O)N2CCN(c3ccccc3)CC2)C1 (centres undefined),1.67%
11,Cc1c(C(=O)N(Cc2ccccc2)Cc2cccnc2)cnn1-c1ccc(F)cc1,0.01%
12,Nc1nc(Br)c2ccccc2c1-c1ccc(F)cc1,-9.34%
13,NC(CSC(c1ccccc1)(c1ccccc1)c1ccc(-c2ccccc2)cc1)C(=O)O (centres undefined),89% (active)
14,CN(C)/C=C(/C(=O)c1ccc(F)cc1)S(=O)(=O)c1ccc(F)cc1,1.17%
15,CC(C)(C)NC(=O)COC(=O)c1cc(Cl)ccc1[N+](=O)[O-],6.7%
16,COc1cc(NC(=S)NNC(=O)CC(C)C)c(OC)cc1Cl,-0.35%
17,O=C(NCCN1CCOCC1)c1cc(Sc2cccc(Cl)c2)nc2ccccc12,-4.33%
18,CCCOc1ccc(F)cc1-c1cc(C(=O)Nc2ccc(F)cc2)[nH]n1,-1.3%
19,CC1CCN(C2=NC(=O)/C(=C/c3cn[nH]c3-c3ccccc3)S2)CC1,-3.21%
